Source: PubChem BioAssay (NCI)
This is part of a sample that, as a whole, favours compounds with a hit. Of some 83,000 tested, about 20% had one in any assay.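 Results are percent growth after 48 hours of single-concentration exposure. 100 means growth as in untreated cells, lower positive values show inhibition; negative values down to -100 show cell death.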 A number with no mark means an inactive call. Calls of active or inactive are those of the source. How the source made its calls: active means growth percent below 10; inactive means the rest.

Assays:
Experiment in all cases: NCI-60 one-dose screen, 48 h (100 = growth as untreated, 0 = no growth, -100 = all killed)
Details in all cases: 10 µM unless noted
[1] = system: RPMI-8226 leukemia
[2] = system: OVCAR-8 ovarian
[3] = system: OVCAR-5 ovarian
[4] = system: OVCAR-4 ovarian
[5] = system: SK-OV-3 ovarian
[6] = system: IGROV1 ovarian
[7] = system: OVCAR-3 ovarian
[8] = system: HS 578T breast
[9] = system: NCI/ADR-RES ovarian

O=C(Oc1cccc2ccccc12)Oc1cccc2ccccc12
growth [1]: 113%
growth [2]: 107%
growth [3]: 103%
growth [4]: 113%
growth [5]: 102%
growth [6]: 73.6%
growth [7]: 79.4%
growth [8]: 106%
growth [9]: 103%

S=C(c1cccs1)N1CCN(c2cccc(Cl)c2)CC1
growth [1]: 86.3%
growth [2]: 104%
growth [3]: 97.2%
growth [4]: 101%
growth [5]: 107%
growth [6]: 89.9%
growth [7]: 106%
growth [8]: 120%
growth [9]: 104%

COc1ccc(OC)c(/C=C/C(=O)N/N=C/c2ccc(Cl)cc2)c1
growth [1]: 21.3%
growth [2]: 21%
growth [3]: 28.4%
growth [4]: 40.2%
growth [5]: -4.93% (active)
growth [6]: 17.9%
growth [7]: -43.4% (active)
growth [8]: -1.72% (active)
growth [9]: 3.82% (active)

CC(=O)Oc1ccccc1C(=O)N=C1[Se]CCCN1C(=O)c1ccccc1OC(C)=O
growth [1]: 80.8%
growth [2]: 47%
growth [3]: 90.8%
growth [4]: 78.8%
growth [5]: 141%
growth [6]: 11.7%
growth [7]: 7.64% (active)
growth [8]: 24.9%
growth [9]: 29%

N#Cc1c(-c2ccc(Cl)cc2)nc2c(c(-c3ccccc3)nn2-c2ccccc2)c1-c1ccc(O)cc1
growth [1]: 17.9%
growth [2]: 49.9%
growth [3]: 84%
growth [4]: 64.7%
growth [5]: 96.9%
growth [6]: 69.8%
growth [7]: 48.3%
growth [8]: 26.5%
growth [9]: 57.9%

COc1ccc(/C=N/Nc2cc(=O)[nH]c3ccc(C)cc23)cc1
growth [1]: 81.6%
growth [2]: 95.6%
growth [3]: 98%
growth [4]: 109%
growth [5]: 87.6%
growth [6]: 98.4%
growth [7]: 104%
growth [8]: 88.3%
growth [9]: 94.9%

O=C(CCCCCCSc1nc(-c2ccccc2)cc(-c2ccccc2)n1)NO
growth [1]: 7.64% (active)
growth [2]: 27.6%
growth [3]: 38.9%
growth [4]: 59.1%
growth [5]: 47.8%
growth [6]: 36.9%
growth [7]: 40%
growth [8]: 43.1%
growth [9]: 0.776% (active)

CN(C)c1ccc(/C=N\Nc2cc(=O)[nH]c3ccc(Cl)cc23)cc1
growth [1]: 93.2%
growth [2]: 93.4%
growth [3]: 101%
growth [4]: 121%
growth [5]: 82.9%
growth [6]: 75.3%
growth [7]: 108%
growth [8]: 82.8%
growth [9]: 99.8%

Cn1cc(-c2ccc3cc(-c4ccc(CC(=O)Nc5cc(C(C)(C)C)nn5C)cc4)cnc3c2)cn1
growth [1]: 3.3% (active)
growth [2]: 3.03% (active)
growth [3]: 43.8%
growth [4]: 3.73% (active)
growth [5]: -5.28% (active)
growth [6]: -1.22% (active)
growth [7]: 14.2%
growth [8]: -1.77% (active)
growth [9]: -2.56% (active)

O=CN(SSN(C=O)C1CCCCC1)C1CCCCC1
growth [1]: 120%
growth [2]: 104%
growth [3]: 113%
growth [4]: 101%
growth [5]: 113%
growth [6]: 100%
growth [7]: 107%
growth [8]: 112%
growth [9]: 116%

Cc1cc2nc3cc(C)c(N)cc3[n+](-c3ccccc3)c2cc1N
growth [1]: 41.4%
growth [2]: 40.7%
growth [3]: 103%
growth [4]: 36.4%
growth [5]: 91.3%
growth [6]: 79.4%
growth [7]: 26.2%
growth [8]: 59.2%
growth [9]: 101%

CC1Cc2ccccc2N1NC(=O)c1ccc(Cl)c(S(N)(=O)=O)c1 (stereo unspecified)
growth [1]: 101%
growth [2]: 104%
growth [3]: 105%
growth [4]: 98.7%
growth [5]: 98.4%
growth [6]: 98.6%
growth [7]: 119%
growth [8]: 107%
growth [9]: 101%

COc1cc(CNS(=O)(=O)c2ccc(C)cc2)ccc1OCc1cn(-c2ccccc2)nn1
growth [1]: 67.9%
growth [2]: 93.2%
growth [3]: 97.9%
growth [4]: 56.8%
growth [5]: 97.6%
growth [6]: 83.7%
growth [7]: 85%
growth [8]: 86.1%
growth [9]: 81.3%

Brc1c[n+](Cc2ccc3ccccc3c2)cn1Cc1ccc2ccccc2c1
growth [1]: -46.3% (active)
growth [2]: 8.2% (active)
growth [3]: 46.8%
growth [4]: -13.2% (active)
growth [5]: 34.9%
growth [6]: -51% (active)
growth [7]: -4.19% (active)
growth [8]: -7.66% (active)
growth [9]: 97.5%

Cc1ccc(/C=C2\Oc3ccc(O)c(O)c3C2=O)cc1
growth [1]: 51.1%
growth [2]: 44.5%
growth [3]: 68.5%
growth [4]: 43.7%
growth [5]: 63.6%
growth [6]: 38.1%
growth [7]: 11.7%
growth [8]: 62.5%
growth [9]: 45.1%

COc1cc(/C=C/c2c(C(C)=O)c(C)nc3ccccc23)cc(OC)c1OC
growth [1]: 23.6%
growth [2]: 52.6%
growth [3]: 61.3%
growth [4]: 52.7%
growth [5]: 36.6%
growth [6]: 32%
growth [7]: 15.1%
growth [8]: -16.7% (active)
growth [9]: 23.1%

CN1CCN(Cc2ccc(NC(=O)c3cncc(C#Cc4cnccc4C#N)c3)cc2C(F)(F)F)CC1
growth [1]: 34.1%
growth [2]: 74.2%
growth [3]: 60.5%
growth [4]: 35.9%
growth [5]: 101%
growth [6]: 67.2%
growth [7]: 86.3%
growth [8]: 24%
growth [9]: 74%

COC(=O)c1ccc2[nH]c(O)c(C(=Nc3ccc(N(C)C(=O)CN4CCN(C)CC4)cc3)c3ccccc3)c2c1
growth [1]: -6.02% (active)
growth [2]: 26%
growth [3]: 57.2%
growth [4]: 34.2%
growth [5]: 5.32% (active)
growth [6]: 10.2%
growth [7]: 50.5%
growth [8]: -18.2% (active)
growth [9]: 83.8%

Fc1cc(-c2nnc3sc(-c4ccc(Cl)cc4Cl)nn23)c(Cl)cc1Cl
growth [1]: 84%
growth [2]: 82.6%
growth [3]: 96.6%
growth [4]: 26.2%
growth [5]: 77.1%
growth [6]: 86.1%
growth [7]: 99.4%
growth [8]: -14.7% (active)
growth [9]: 89.4%

COc1ccc(/C=C(\C#N)n2nnc3c(F)cccc32)cc1
growth [1]: 17.9%
growth [2]: 16.3%
growth [3]: 15.7%
growth [4]: 37.8%
growth [5]: 39%
growth [6]: 13.2%
growth [7]: -34% (active)
growth [8]: -4.6% (active)
growth [9]: 0.281% (active)

S=c1nc(-c2ccccc2)oc(=NC2CCCCC2)n1C1CCCCC1
growth [1]: -8.22% (active)
growth [2]: 32.2%
growth [3]: 86.2%
growth [4]: 33.9%
growth [5]: 87.7%
growth [6]: -25.9% (active)
growth [7]: 11.8%
growth [8]: 43.1%
growth [9]: 32.5%

COc1ccc(OC)c(/C=C/c2nnc(Nc3ccccc3)o2)c1
growth [1]: 103%
growth [2]: 105%
growth [3]: 93.2%
growth [4]: 102%
growth [5]: 109%
growth [6]: 109%
growth [7]: 103%
growth [8]: 98.5%
growth [9]: 94.1%

FC(F)(F)c1cc(Nc2ccc3c(OCCCN4CCOCC4)cccc3n2)ccc1Cl
growth [1]: 13.4%
growth [2]: 75.5%
growth [3]: 50.5%
growth [4]: 55.4%
growth [5]: 78.5%
growth [6]: 48.4%
growth [7]: 60.9%
growth [8]: 55%
growth [9]: 56.2%

Cc1ccc(-c2nc(SCC(=O)Nc3nc(-c4ccc(Cl)cc4)cs3)[nH]c(=O)c2C#N)cc1
growth [1]: 103%
growth [2]: 92.3%
growth [3]: 94.3%
growth [4]: 111%
growth [5]: 100%
growth [6]: 105%
growth [7]: 115%
growth [8]: 90.5%
growth [9]: 109%

Nc1cc2c(cc1Br)-c1cc(Cl)ccc1C2=O
growth [1]: 88.7%
growth [2]: 99.3%
growth [3]: 91.8%
growth [4]: 99.9%
growth [5]: 98.7%
growth [6]: 74.2%
growth [7]: 96.5%
growth [8]: 98.6%
growth [9]: 106%

CC(=O)CC(c1cccs1)c1c(-c2ccccc2)[nH]c2ccccc12 (stereo unspecified)
growth [1]: 78%
growth [2]: 92.5%
growth [3]: 99.8%
growth [4]: 82.6%
growth [5]: 90.1%
growth [6]: 83.3%
growth [7]: 86.4%
growth [8]: 82.1%
growth [9]: 69%

COc1cc(C(=O)c2cc(C)c3[nH]c4ccc(C)cc4c3c2C)cc(OC)c1OC
growth [1]: 12.9%
growth [2]: 28.7%
growth [3]: 41.7%
growth [4]: 53%
growth [5]: 36.9%
growth [6]: 13.5%
growth [7]: -16.4% (active)
growth [8]: 43.1%
growth [9]: -2.71% (active)

CN1CCN(c2ccc(-c3cc4c(Nc5ccc(F)c(Cl)c5)ncnn4c3)cn2)CC1
growth [1]: 3.77% (active)
growth [2]: 77.1%
growth [3]: 97.8%
growth [4]: 88.4%
growth [5]: 110%
growth [6]: 89.5%
growth [7]: 98.6%
growth [8]: 76.9%
growth [9]: 83.6%

O=C(/C=C/c1sc(Cl)nc1Cl)c1ccccc1
growth [1]: 14%
growth [2]: 93.5%
growth [3]: 99.5%
growth [4]: 108%
growth [5]: 103%
growth [6]: 91.9%
growth [7]: 46%
growth [8]: 103%
growth [9]: 101%
